Compounds with a hit are over-represented: about 1.2% of the library has one in this group of screens.
RAD54 branch = RAD54 (human) branch migration inhibition | hit rate 0.14% among 360,000 | Q92698 | inhibition, % at 10.4 µM | RAD54 Holliday junction branch migration, FAM/BHQ fluorescence | AID 602329;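 active means mean normalized replicate activity at least 40 and at least half of replicates scoring 40 or more; inconclusive means only one of the two criteria met; inactive means mean below 40 and under half of replicates reaching 40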;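 further: inhibitors cause a drop in the FAM fluorescence signal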
Glyco luc inh = blocks N-linked glycosylation in D54 reporter cells; D54 ERlucT glycosylation luciferase reporter, 24 h; percent of 100 nM tunicamycin response; reporter increase, % at 12.5 µM; hit rate 0.23% among 360,000; AID 588692;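 active means mean luciferase reporter signal, scaled so untreated is 0 and the glycosylation-blocking control 100, at or above a set limit in every replicate; inconclusive means mean reaches the limit but not every replicate does; inactive means mean below the limit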;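 further: luciferase carries N-glycosylation sites so blocking glycosylation raises the light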
AF4-AF9 inh = inhibitors of human MLL-AF4/AF9 interaction; P42568; AlphaScreen, biotin-AF4 peptide binding to FLAG-AF9; inhibition, % at 10 µM; hit rate 0.47% among 350,000;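 active means every replicate reaching a set inhibition limit, whatever the replicate mean, cut at about 25% in these data; inconclusive means mean inhibition reaches that limit but some replicates miss it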
RAD52 anneal inh = RAD52 (human) annealing inhibition | recombinant RAD52 DNA annealing, FRET fluorescence | P43351 | hit rate 0.46% among 360,000 | inhibition, % at 18.7 µM;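 active means every replicate showing at least 50% inhibition; inconclusive means mean inhibition at least 50% but not in every replicate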
Target sequence (P43351 whole entry, looked up): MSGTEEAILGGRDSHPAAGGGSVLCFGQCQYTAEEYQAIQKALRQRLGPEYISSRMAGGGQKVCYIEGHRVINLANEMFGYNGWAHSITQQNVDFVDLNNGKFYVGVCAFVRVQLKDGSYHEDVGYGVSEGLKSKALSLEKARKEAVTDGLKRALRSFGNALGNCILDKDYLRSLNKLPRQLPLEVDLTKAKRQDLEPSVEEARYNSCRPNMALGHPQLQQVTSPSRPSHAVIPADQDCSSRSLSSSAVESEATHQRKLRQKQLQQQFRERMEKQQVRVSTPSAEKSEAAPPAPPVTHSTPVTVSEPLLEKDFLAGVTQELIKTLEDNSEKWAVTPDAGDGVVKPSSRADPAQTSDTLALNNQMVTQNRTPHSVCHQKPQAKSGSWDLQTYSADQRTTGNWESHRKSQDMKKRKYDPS
Casp6 inh = blocks human caspase-6 cleavage activity; P55212; AID 686996; inhibition, % at 12.5 µM; hit rate 0.53% among 350,000; purified caspase-6, Z-VEID-R110 cleavage fluorescence;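 active means mean inhibition across replicates at least about 35%, with every replicate also reaching that limit, limit read from the data; inconclusive means only one of the two criteria met; inactive means neither criterion met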
Target sequence (P55212 24-179 limits assumed): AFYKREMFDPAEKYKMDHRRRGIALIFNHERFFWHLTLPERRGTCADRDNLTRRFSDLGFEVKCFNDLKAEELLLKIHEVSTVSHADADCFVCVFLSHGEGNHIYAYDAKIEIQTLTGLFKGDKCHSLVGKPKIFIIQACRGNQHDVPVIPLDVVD
Target sequence (P55212 194-293 limits assumed): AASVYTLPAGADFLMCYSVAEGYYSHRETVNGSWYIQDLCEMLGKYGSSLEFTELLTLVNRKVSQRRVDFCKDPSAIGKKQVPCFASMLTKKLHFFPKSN
RAD52 DNA ctr = binds DNA, flagging false RAD52 inhibitor hits; shares compounds with RAD52 anneal inh; Salmon sperm DNA/acridine orange FP displacement, DNA binding; AC50, µM; hit rate 8% among 1,000;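 active means fitted half-maximal concentration for signal loss at or below twice the highest dose tested, in every separate run, actives reach about 64 µM in these data; inconclusive means runs disagree, or flat partial signal loss, or poor fit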
Hits are given with their value; n = inactive; u = inconclusive; x = no result shown; ! = repeats disagree.

SMILES | RAD54 branch | Glyco luc inh | AF4-AF9 inh | RAD52 anneal inh | Casp6 inh | RAD52 DNA ctr
Cc1nc2c3cc(F)ccc3n(Cc3ccccc3)c2s1 | n | n | n | n | n | x
CCN1CCN(Cc2ccc(NC(=O)c3cc(NC(=O)c4ccno4)cc(OC)c3)cc2C(F)(F)F)CC1 | n | n | n | 57! | n | n
Cc1cc2cc(CNC(=O)c3cccc([N+](=O)[O-])c3)ccc2n1C | n | n | n | 54 | n | n
NC(Cc1ccccc1)c1csc(NC(=O)Nc2ccccc2Oc2ccccc2)n1 (centres undefined) | n | n | n | n | n | x
Cc1ccc(-c2csc(N(CCCN(C)C)C(=O)c3ccco3)n2)cc1 | x | n | n | 64 | n | n
C[C@H](NC(=O)C[C@@H]1CC[C@H](NC(=O)Cc2ccccn2)[C@H](CO)O1)c1ccccc1 | n | x | n | n | n | x
COc1ccc2c3c([nH]c2c1)[C@@H](CO)N(C(=O)CN1CCOCC1)CC31CCN(C(=O)NC(C)C)CC1 | x | x | n | n | n | x
CCN(CC)CCNC(=O)C(=O)NCC1OCCN1S(=O)(=O)c1cccs1 (centres undefined) | n | n | n | 54 | n | n
C[C@H]1CN([C@@H](C)CO)C(=O)c2cccc(NS(=O)(=O)c3cn(C)cn3)c2O[C@H]1CN(C)C(=O)NC1CCCCC1 | n | x | n | n | n | x
O=C(Nc1ccc(F)cc1)N1[C@@H]2CNC[C@H]1C2c1ccc(/C=C/c2ccccc2)cc1 (some centres undefined) | x | x | n | n | n | x
CC(=O)c1cccc(Nc2cc(C)nc3ccccc23)c1 | n | n | n | n | n | x
CCCCCCCCCCOC(=O)Cn1c(COc2ccccc2)[n+](C)c2ccccc21 | u | n | u | 70 | n | n
C[C@H](CO)N1C[C@H](C)[C@H](CN(C)C(=O)NC2CCCCC2)Oc2ccc(NS(C)(=O)=O)cc2C1=O | n | x | n | n | n | x
CN(C)CCCN(C(=O)c1ccco1)c1nc2cc3c(cc2s1)OCO3 | n | n | n | 54 | n | n
O=C(Nc1ccc(CN2CCOCC2)cc1)c1ccc(-c2ccc(Br)cc2)o1 | n | n | n | 51 | n | n
C#CCOCCOCCOCCNc1nc(N2CCOCC2)nc(N2CCN(C(=O)[C@H](CCCCN)n3cc(CCCC)nn3)CC2)n1 | n | n | n | n | n | x
CCN(CC)CCOC(=O)c1ccc(N=CC2=C(O)CC(C)(C)CC2=O)cc1 | x | n | n | 71 | n | n
CCCCCCCCCCOC(=O)Cn1c(COc2ccc(Cl)cc2)[n+](C)c2ccccc21 | 57 | n | 42 | 76 | n | n
CN1CCc2c(sc(N)c2C(=O)O)C1 | x | n | u | 74 | n | n
COc1ccc(COCC23N=C4SCCCN4[C@H](c4ccccc4O2)[C@H]3COC(=O)c2ccccc2)cc1 | n | x | n | n | n | x
CN1CCN(CCCNC(=O)c2ccc(/C=C3/Sc4ccccc4N(Cc4cccc(Cl)c4)C3=O)cc2)CC1 | n | n | 27 | 68 | n | n
Cn1cccc1CC(=O)N/N=C/c1cccc2ccccc12 | n | n | x | x | x | x
C[C@H](CO)N1C[C@H](C)[C@H](CN(C)S(=O)(=O)c2ccc(F)cc2)Oc2c(NC(=O)NC3CCCCC3)cccc2C1=O | n | x | n | n | n | x
CCOC(=O)c1ccc(N2N=C(C)/C(=C/C=C/c3ccco3)C2=O)cc1 | n | n | x | x | x | x
COc1ccc2c3c([nH]c2c1)[C@@H](CO)N(C(=O)CN(C)C)CC31CN(Cc2ccncc2)C1 | x | x | n | x | x | x
SMILES | RAD54 branch | Glyco luc inh | AF4-AF9 inh | RAD52 anneal inh | Casp6 inh | RAD52 DNA ctr
COc1ccccc1CN1C[C@@H]2N[C@H](C1)C2c1ccc(-c2ccc(C#N)cc2)cc1 (some centres undefined) | x | x | n | n | n | x
CCN(CC)CCN(C(=O)c1ccc(N2C(=O)CCC2=O)cc1)c1nc2cc3c(cc2s1)OCCO3 | x | n | n | 80 | n | n
O=C(NCCCN1CCCC1)c1ccc2c(c1)N(Cc1cccc(Cl)c1)C(=O)c1ccccc1S2=O (centres undefined) | n | n | n | 67 | n | n
COc1ccc2c3c([nH]c2c1)[C@@H](CO)N(C(=O)CN(C)C)CC31CN(C(=O)c2ccncc2)C1 | x | x | n | n | x | x
CCN1CCN(Cc2ccc(NC(=O)c3cc(NC(=O)c4cncc(-c5cccs5)c4)cc(OC)c3)cc2C(F)(F)F)CC1 | n | n | n | 76 | n | n
CCOC(=O)N1Cc2cc3ccccc3nc2C1 | x | n | n | n | n | x
CN1CCN(CCCNC(=O)c2ccc(/C=C3\Oc4ccccc4N(Cc4ccccc4F)C3=O)cc2)CC1 | n | n | n | 96 | n | n
COc1ccc(NC(=O)N(C)C[C@@H]2OCCCC[C@H](C)Oc3ccc(NS(=O)(=O)c4ccccc4)cc3C(=O)N([C@@H](C)CO)C[C@@H]2C)cc1 | n | x | n | n | n | x
Cc1cc(/C=N/NC(=O)C(O)(c2ccccc2)c2ccccc2)c(C)n1-c1ccc(C(=O)O)cc1 | x | n | n | n | n | x
CCN(CC)CCCNC(=O)c1[nH]c2ccccc2c1Sc1ccc(Cl)cc1 | n | n | n | 70 | n | n
CCN1CCN(Cc2ccc(NC(=O)c3ccc(C)c(NC(=O)c4csc(-c5ccncc5)n4)c3)cc2C(F)(F)F)CC1 | n | n | n | 75 | n | n
CN(C)CCCN(C(=O)c1ccc2c(c1)CCCC2)c1nc2c(F)cccc2s1 | n | n | 32 | 75 | n | n
CCC(=O)N1CC2(CCN(S(C)(=O)=O)CC2)c2c(n(C)c3cc(OC)ccc23)[C@H]1CO | x | x | n | x | x | x
CC(=O)c1cccc(Nc2cc(C)nc3c(C)cccc23)c1 | x | n | n | 50 | n | n
C[C@H]1CN([C@@H](C)CO)C(=O)Cc2cc(NC(=O)Nc3ccc(C(F)(F)F)cc3)ccc2O[C@@H]1CN(C)C(=O)Nc1ccc2c(c1)OCO2 | x | x | n | n | n | x
O=C(CC1CC1)N1CC2(C1)[C@H](c1ccccc1)[C@@H](CO)N2CC1CCOCC1 | x | x | n | n | n | x
O=c1cc(-c2ccccc2)oc2ccc(O)cc12 | n | n | n | n | n | x
CCCCCCCCCCOC(=O)Cn1c(COc2cccc(C)c2)[n+](C)c2ccccc21 | 52 | n | n | 80 | n | u
COc1ccccc1NC(=O)N1CCCCN2[C@H](CO)[C@H](c3ccc(-c4ccc(C)cc4)cc3)[C@@H]2C1 | n | x | n | n | n | x
CC(=O)C1CCC2C3CC=C4CC(SC(=N)N)CCC4(C)C3CCC12C (centres undefined) | x | n | n | 51 | n | n
CCN(CC)CCNC(=O)c1nn(-c2ccc(Cl)cc2)c2c1CCc1cc(OC)ccc1-2 | x | n | n | 66 | n | n
CN(C)CCN(C(=O)c1ccc2ccccc2c1)c1nc2cc3c(cc2s1)OCO3 | n | n | u | 67 | n | n
C[C@@H]1CN([C@@H](C)CO)C(=O)c2cc(-c3ccc(C#N)cc3)cnc2O[C@@H]1CN(C)Cc1ccccn1 | n | x | n | x | x | x
NCCCC[C@H](NC(=O)C1CCNCC1)c1nnc([C@@H](N)Cc2ccc(O)cc2)o1 | n | n | n | 74 | n | n
NC(N)=N/N=C(\N=Nc1ccccc1)c1ccc(Cl)cc1 | x | n | 35 | 74 | n | n

Compound activity deposited in PubChem BioAssay by Broad Institute.
